# Test results published in PubChem BioAssay AID651820 (National Center for Advancing Translational Sciences (NCATS), 2012).
# The whole screen tested about 340,000 compounds, of which about 12,000 (3.5%) were called active. Not shown: some 18% with an inconclusive outcome. For the sample, actives were picked, then their nearest neighbours and some compounds at random. Values without a mark were called inactive. Calls come from the whole dose curve; as a rule, active = well fitted inhibition curve with a large enough effect; inconclusive = small, poorly fitted or top-dose-only effect, or another doubt; inactive = no such curve, though single readings can be large or run the other way.
# Experiment: qHTS Assay for Inhibitors of Hepatitis C Virus (HCV)
# Conditions: Huh7.5.1 HCVcc-Cre infection, luciferase reporter, 44 h; series mostly up to 41.8 µM; activity change, negative = inhibition: at the top concentration
# How it was run: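 1,000 cells/well; 4 h culture; + compound; + HCVcc-Cre (~0.5 moi); 44 h; luciferase substrate, RT 15 min; read 15 sec.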
# % is set by controls: 0 for no effect and ±100 for the full control effect; potency is the fitted concentration of half-maximal effect.
Structure (SMILES),Potency,"activity change, negative = inhibition"
CCSc1nsc(NC(=O)Nc2cccc(C(C)=O)c2)n1,11.2 µM (active),–
COc1cccc(C(=O)N2CCC(n3nccc3NC(=O)C3CCOC3)CC2)c1 (centres undefined),–,16.5%
COc1ccc(OC)c(C(c2nnnn2C(C)(C)C)N2CCc3ccccc3C2)c1 (centres undefined),7.94 µM (active),–
O=C(Nc1ccc(N2C(=O)c3cccc4cccc(c34)C2=O)cc1)c1ccc(N2CCCCC2)c([N+](=O)[O-])c1,–,1.73%
Cn1c(=N)n(CC(O)c2cccs2)c2ccccc21 (centres undefined),–,-5.72%
CCCCCCCCCCCCN1[C@@H](CC(C)=O)c2cc(F)cc(F)c2S1(=O)=O,–,7.87%
CC(Nc1nc(N2CCN(CCO)CC2)nc2ccccc12)c1ccccc1 (centres undefined),–,-16.3%
Cc1cc(NC(=O)CSc2nc3ccccc3n2CC(C)C)no1,–,-11.2%
CCOc1ncccc1C(=O)OCC(=O)c1c[nH]c2ccccc12,–,-3.08%
Nc1ccc(Oc2ccc(Cl)cc2)cc1,7.94 µM (active),–
CCOC(=O)C1=C(C)Nc2sc(C(=O)c3ccc(Br)cc3)c(N)c2C1c1ccc(C(=O)OC)cc1 (centres undefined),8.91 µM (active),–
O=[N+]([O-])c1ccc(S(=O)(=O)Nc2cccc(-c3ccc(N4CCCC4)nn3)c2)cc1,–,-3.97%
O=C1COc2ccc(C(=O)COC(=O)c3ccccc3Cl)cc2N1,–,13.4%
CCOC(=O)c1c(NC(=O)CSc2nnc(C)c(=O)[nH]2)sc2c1CCC2,–,2.84%
CN(C)c1ccc(/C=N/Nc2cc(N3CCOCC3)nc(N3CCOCC3)n2)cc1,3.98 µM (active),–
CN(c1ccccc1)S(=O)(=O)c1ccc(C(=O)NCCc2ccccc2)cc1,–,-13%
COc1ccc(OCC(=O)NNC(=O)C2CCC2)cc1,–,11%
CC[C@@H](C)[C@@H]1CN([C@@H](C)CN2CCC[C@H]2CN2C(N)=NC[C@H]2C(C)C)C(=N)N1CCc1ccc(Cl)c(Cl)c1,–,-49.6%
O=C(COC(=O)c1ccccc1Cl)NC1CCCCCCC1,–,6.04%
O=S(=O)(NC1CC1)c1ccc2c3c(cccc13)CC2,–,-28%
O=C(CN1C(=O)NC2(CCOc3ccccc32)C1=O)Nc1cccc([N+](=O)[O-])c1 (centres undefined),–,-16.3%
O=c1[nH]c(-c2cccs2)nc2ccccc12,–,-0.761%
Cc1ccc(S(=O)(=O)N2CCC(C(=O)OCC(=O)N(C)c3ccccc3)CC2)cc1C,–,-3.89%
C[C@]12CCC(=O)C=C1C=CC1C2CC[C@@]2(C)C1CC[C@@]21CCC(=O)O1 (some centres undefined),–,-13.4%
O=C(NCc1ccncc1)C(=O)NCc1ccco1,–,15%

Structure (SMILES),Potency,"activity change, negative = inhibition"
N#C/C(=C1\CCCN1)c1nc(-c2ccccc2)cs1,6.31 µM (active),–
C[C@H](CO)N1C[C@H](C)[C@H](CN(C)CC2CC2)Oc2ccc(NC(=O)CCN3CCOCC3)cc2C1=O,–,-0.967%
CC(C)(CNC(=O)Cc1ccc(Cl)cc1Cl)N1CCOCC1,–,8.66%
COc1ccc(-c2ccc(Nc3ccc(S(=O)(=O)N4CCCC4)cc3)nn2)cc1OC,12.6 µM (active),–
Cc1cc(Nc2ccc(N3CCOCC3)cc2)c2cccc(C)c2n1,–,-9.69%
CN(CC(=O)Nc1ccc(F)c(F)c1F)C(=O)Cn1cnc2c1c(=O)n(C)c(=O)n2C,–,0.609%
O=S(=O)(c1ccccc1)N1CCC(c2ccccc2)CC1,–,4.33%
O=C(Nc1ccon1)c1cccc(Cl)c1,–,22.2%
Cc1cccc(N(Cc2ccccc2)C(=O)c2cc(S(=O)(=O)N3CCOCC3)ccc2F)c1,–,-3.25%
COc1ccc(-c2c(C#Cc3ccsc3)c3cc(-c4ccc(CN5CCOCC5)cc4)ccc3n2C)cc1,–,3.05%
CCN(CC(=O)Nc1ccc(NC(C)=O)cc1)C(=O)CSC(=S)N1CCCC1,–,13%
COc1ccc(-n2c(-c3ccc(OC)c(OC)c3)n[nH]c2=S)cc1,–,5.22%
O=C(Nc1ccc(N2CCN(C(=O)c3ccccc3)CC2)c(Cl)c1)c1cccnc1,11.2 µM (active),–
COc1ccc(OC)c(NC(=O)COC(=O)Cc2ccsc2)c1,–,-5.62%
CN(C(=O)COC(=O)c1cc(-c2ccco2)nc2ccccc12)C1CCS(=O)(=O)C1 (centres undefined),–,-5.06%
Cc1nc2ccccc2c(=O)n1-c1ccc(F)c(NC(=O)c2cccs2)c1,–,-0.715%
COc1ccc(NS(=O)(=O)c2cc(NC(=O)COc3ccccc3F)ccc2OC)cc1,11.2 µM (active),–
Cc1cccn2c(=O)nc(SCC(=O)NCc3ccccc3Cl)nc12,–,2.77% [at 8.37 µM]
O=C(CNC(=O)c1ccccc1Br)NNC(=O)c1cccs1,–,9.22%
COc1ccc(C(CNC(=O)c2cc(S(=O)(=O)Nc3cccc(C)c3)ccc2C)N2CCCC2)cc1 (centres undefined),–,-23%
CC(C)CCNc1nc(N2CCCC2)c2c(c1C#N)CCN(C)C2,12.6 µM (active),–
O=C(CNC(=O)c1ccccc1Br)NCCSc1ccc(Br)cc1,–,-3.3%
O=c1c(Cl)c(NC2CC2)cnn1-c1ccccc1,–,13.3%
CCC[C@H]1CCCC/C=C\CCCC(=O)OCCN1C(=O)OC(C)(C)C,–,0.716%
Cn1c2ccccc2c(=O)c2c(=O)n(Cc3ccco3)c(COc3ccccc3)nc21,–,-7.18%

Structure (SMILES),Potency,"activity change, negative = inhibition"
Cc1ccc(NC(=O)CN(C)C(=O)c2cccc(S(=O)(=O)N3CCCC3)c2)cc1,–,3.18%
O=C(CCc1ccc(S(=O)(=O)N2CCOCC2)cc1)OCC(=O)c1ccc(Br)cc1,–,8.2%
CCc1noc(C)c1C(=O)N1CCCC(N2CCN(c3ccc(F)cc3)CC2)C1 (centres undefined),–,-13.5%
N#CC1(Nc2ccc(-c3ccc(Cl)cc3)cc2)CCCC1,–,6.18%
CC(C)NC(=O)Nc1cccc2c1O[C@@H](CN(C)S(=O)(=O)c1ccc(F)cc1)[C@@H](C)CN([C@H](C)CO)C2=O,–,17.9%
COc1ccc(CCNC(=O)CS(=O)(=O)Cc2nc(-c3ccc(C)cc3)oc2C)cc1OC,–,-21.3%
O=C(Nc1cc(S(=O)(=O)N2CCCCC2)ccc1Cl)C1COc2ccccc2O1 (centres undefined),11.2 µM (active),–
Cn1nccc1C(=O)NC1CCCc2c1cnn2-c1ccccc1F (centres undefined),0.891 µM (active),–
CN(C)c1nc(N)nc(CSc2nnnn2-c2cccc3ccccc23)n1,3.16 µM (active),–
CC(C)Oc1ccc(C(=O)NCC(=O)Nc2ccc3c(c2)CCC3)cc1,–,17.9%
CCOC(=O)c1sc(=NC(=O)c2ccc(Br)cc2)n(C)c1C,–,23.1%
CNC[C@H](CC1CCCCC1)NC[C@H](NCCC1CCCC1)[C@H](C)O,11.2 µM (active),–
CSc1ncnc2sc(C)c(C)c12,–,-8.32%
COc1cc(S(=O)(=O)N2CCN(C(=O)C3CC3)CC2)ccc1NC(C)=O,–,10.1%
Cc1ccc(NC(=O)CN2CCc3ccccc3C2)cc1,–,-2.8%
COc1ccc(Nc2nc(-c3cccnc3)nc3ccccc23)cn1,7.94 µM (active),–
CCN(C(=O)COC(=O)CCOc1cccc(C)c1)c1c(N)n(Cc2ccccc2)c(=O)[nH]c1=O,–,23.4%
Cc1ccc(Cn2c(NC(=O)c3ccco3)nc3ccccc32)cc1,–,-3.39%
CC(=O)NC(CC(=O)Nc1ccc(S(=O)(=O)N2CCOCC2)cc1)c1ccccc1 (centres undefined),–,-6.34%
CCN(Cc1ccccc1)S(=O)(=O)c1cc2c3c(c1)CCN3C(=O)CC2,–,18.5%
O=C(CSc1nnc(CN2CCCC2)n1-c1ccc(F)cc1)c1ccc2c(c1)OCO2,–,-6.26%
CC(Sc1nnc(-c2cccs2)n1C1CC1)C(=O)NCC1CCCO1 (centres undefined),–,20.4%
CCc1ccccc1NC(=O)NCCN1CCCCC1,–,-6.99%
O=C(c1ccccc1)c1ccc(C(=O)N2CCN(c3ccccc3)CC2)cc1,–,-4.67%
NC(=O)NC(=O)CSc1nc2cc([N+](=O)[O-])ccc2n1-c1cccc(C(F)(F)F)c1,10 µM (active),–

Structure (SMILES),Potency,"activity change, negative = inhibition"
Clc1ccc(CSc2nnc(/C=C/c3ccccc3)o2)c(Cl)c1,–,-3.62%
CN(CC(=O)NC(=O)Nc1ccccc1F)Cc1ccccc1,–,-23.3%
O=C1CC(C(=O)O)NC(=S)N1 (centres undefined),–,-0.0683%
NS(=O)(=O)c1ccc(CCNC(=O)COC(=O)COc2cccc(C(F)(F)F)c2)cc1,–,-0.623%
Cc1ccc(C)c(N2CCN(C(=O)CCc3nc(-c4cccc(C(F)(F)F)c4)no3)CC2)c1,–,2.72%
Cc1ccsc1C(=O)NCCc1ccco1,–,0.166%
COc1ccc(C2CC(c3cccs3)=Nc3ccccc3S2)cc1OC (centres undefined),11.2 µM (active),–
Cc1nc(Nc2ccccc2F)c2nnn(Cc3ccccc3Cl)c2n1,–,6.92%
O=C(/C=C/c1ccc([N+](=O)[O-])o1)NNC(=O)c1ccc(F)cc1,14.1 µM (active),–
CN(C)C(=O)CCc1ccc2c3c([nH]c2c1)[C@]1(CCc2ccccc2)[C@@H](C(=O)N2CCCCC2)C[C@H](CC(=O)NCCC2=CCCCC2)C(=O)N1CC3,–,12.1%
COc1ccc(C(=O)N(C)Cc2ccc(OC)c(OC)c2OC)cc1S(=O)(=O)N1CCOCC1,–,1.42%
Cc1[nH]c2ccccc2c1/C=N/NC(=O)CNC(=O)c1ccc2c(c1)OCO2,–,-8.97%
COc1ccc(C2=NS(=O)(=O)N(C)C(C(=O)NC(C)c3ccccc3)=C2)cc1 (centres undefined),–,-16.6%
COc1cccc(NC(=O)COC(=O)c2ccc3ccccc3n2)c1,–,9.47%
COc1cc(-c2n[nH]c(=S)n2Cc2ccccc2)cc(OC)c1OC,–,26.4%
CCOc1ccccc1Nc1nnc(SCC(=O)NCC2CCCO2)s1 (centres undefined),–,-2.14%
COc1cc(C(=O)N2CCN(S(=O)(=O)c3ccc(C(C)C)cc3)CC2)ccc1OCC(=O)N1CCOCC1,–,19.6%
Cc1cc(C(=O)CSc2nc(N)cc(=O)[nH]2)c(C)n1CCc1ccc(Cl)cc1,11.2 µM (active),–
CS(=O)(=O)N(CC(O)Cn1c2ccccc2c2ccccc21)c1cccc2ccccc12 (centres undefined),11.2 µM (active),–
Cc1cccc(-n2ncc(C#N)c2-n2cccc2)c1,–,-13.2%
Cc1c(Cl)cnc(NC(=O)COC(=O)C2CCCC2)c1Cl,–,-26.3%
COc1ccc(-c2cc(C(F)(F)F)nc(SCCC(=O)NCc3ccco3)n2)cc1,–,-54.1%
COCC(C)NCc1cc(Br)ccc1OC (centres undefined),–,25.2%
Cc1ccc(S(=O)(=O)CCC(=O)OCC(=O)NCCc2ccc(S(N)(=O)=O)cc2)cc1,–,19.7%
